Measurements published in PubChem BioAssay (NCI).
About 83,000 compounds went through this panel and 20% of them were active in at least one assay; those are over-represented in the sample as a whole.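 96-well plates, one dose, 48 hours. Percent growth reported; active if below 10.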 Values without a mark were called inactive. Activity calls are given as the source filed them.

What follows are compounds tested on MALME-3M melanoma (assay: NCI-60 one-dose screen, 48 h (100 = growth as untreated, 0 = no growth, -100 = all killed)). Details: 10 µM unless noted.
Compound O=[N+]([O-])c1cc2c(cc1Br)-c1ccccc1C2 has a growth of 110%. Clc1ccc(Nc2nc(Nc3ccccc3)nc(Nc3ccc(-c4cc(-c5ccc(Cl)cc5)on4)cc3)n2)cc1 showed a growth of 64.5%. With Cc1cc(=O)c2c(C)ccc(C)c2[nH]1 the growth was 102%. Cc1cc(=O)[nH]n1-c1cc(Cl)ccc1N gave a growth of 108%. Compound CC(C)OC1=C(Cl)C(=O)c2ccccc2C1=O has a growth of 111%. Compound COc1cccc(C2CC(=O)Nc3cc4c(cc32)OCO4)c1OC (stereo not drawn) has a growth of 93.1%. Work on COc1ccccc1CNCCCCCCCCCCCCN1C(=O)c2ccc3c4c(ccc(c24)C1=O)C(=O)N(CCCCCCCCCCCCNCc1ccccc1OC)C3=O yielded a growth of 97.6%. O=C1C=CC(=O)N1CCCCCCCCCCN1C(=O)C=CC1=O gave a growth of 70%. In the case of Cc1ccc(N=c2nc3sc4c(C)ccc(C)c4n3c(N)c2C#N)cc1, the growth is reported as 125%. Work on COc1cc2nc(SCc3cc(OC)c(OC)c(OC)c3)n(-c3ccccc3OC)c(=O)c2cc1OC yielded a growth of 63%. Cc1nc2nc(C(F)(F)F)[nH]c2nc1C gave a growth of 117%. In the case of CC(C)(C)[Si](C)(C)OC1[C@@H](CNC(=O)NC(=O)CCl)O[C@@H](n2cnc3c(N)ncnc32)[C@H]1O[Si](C)(C)C(C)(C)C (stereo partly drawn), the growth is reported as -67.3% (active). In the case of Fc1ccccc1Nc1ccc2nnc(-c3ccncc3)n2n1, the growth is reported as 103%. In the case of NC(=O)c1nc2c([nH]c1=O)CCCC2, the growth is reported as 101%. In the case of O=C(NCc1cccnc1)c1ccc([N+](=O)[O-])o1, the growth is reported as -61% (active). Work on N#CC1=C(N)Oc2cc(N)ccc2C1c1ccc(F)cc1 (stereo not drawn) yielded a growth of 71.9%. With O=c1[nH]c(-c2ccncc2)nc2sc3c(c12)CCCCCC3 the growth was 64%. With CC1SC(c2cccc(Oc3ccccc3)c2)N(CCc2cccs2)C1=O (stereo not drawn) the growth was -72.7% (active). Work on COc1ccc(-c2c(-c3cc4c(c(OC)c3OC)OCO4)noc2N)cc1 yielded a growth of 56.7%. For c1ccc(-c2n(Cc3ccc4ccccc4n3)c3ccccc3[n+]2Cc2ccc3ccccc3n2)cc1, the growth was -24.6% (active). Compound O=S(=O)(Nc1ncccn1)c1ccc(Nc2ccc3nnc(-c4ccncc4)n3n2)cc1 has a growth of 97.6%. With O=C1NC(=S)S/C1=C\c1cccc([N+](=O)[O-])c1 the growth was 153%. Compound COCCOC1=C(Cl)C(=O)c2ccccc2C1=O has a growth of 96.4%. In the case of Clc1ccccc1Nc1ccc2nnc(-c3ccncc3)n2n1, the growth is reported as 112%. In the case of COc1cc(CNCCCN2C(=O)c3ccc4c5c(ccc(c35)C2=O)C(=O)N(CCCNCc2cc(OC)c(OC)c(OC)c2)C4=O)cc(OC)c1OC, the growth is reported as -87.1% (active). O=C1C(OCCOc2ccccc2)=C(OCCOc2ccccc2)C(=O)c2ccccc21 was tested, and the growth was 54.7%. Work on COc1ccc(OC)c(C2C(C#N)=C(N)Oc3cc(O)ccc32)c1 (stereo not drawn) yielded a growth of 85.9%. In the case of O=C1c2ccccc2C(=O)c2c(Nc3ccc(CCO)cc3)ccc(O)c21, the growth is reported as 77.2%. In the case of CCOC(=O)c1c(Cl)c2c(n1Cc1ccc(OC)cc1)-c1oncc1CCC2, the growth is reported as 119%. Cc1oc2c(c1C(=O)N1CC[C@@H](N)C1)C(=O)c1c(c(O)c3ccccc3c1O)C2=O gave a growth of 53.2%. For O=C1c2[nH]cc(CN[C@@H]3CCCN3)c2C(=O)c2c1c(O)c1ccccc1c2O, the growth was -51.9% (active). O=C1C(N2CCOCC2)=Cc2cccc3cccc1c23 gave a growth of 113%. With COc1ccc(Cn2c(Br)c3c(c2-c2cc(OC)c(OC)c(OC)c2)CCc2sc(N)nc2-3)cc1 the growth was 47.7%. Nc1nc2c(s1)CCc1c-2c(Br)n(Cc2ccccc2)c1Br showed a growth of 37.8%.

Each compound was assayed on MDA-MB-231 breast in the same assay as above. Details: 10 µM unless noted.
With O=[N+]([O-])c1cc2c(cc1Br)-c1ccccc1C2 the growth was 90.8%. Clc1ccc(Nc2nc(Nc3ccccc3)nc(Nc3ccc(-c4cc(-c5ccc(Cl)cc5)on4)cc3)n2)cc1 gave a growth of 60.5%. For Cc1cc(=O)c2c(C)ccc(C)c2[nH]1, the growth was 99.3%. Cc1cc(=O)[nH]n1-c1cc(Cl)ccc1N was tested, and the growth was 124%. Compound CC(C)OC1=C(Cl)C(=O)c2ccccc2C1=O has a growth of 85.6%. For COc1cccc(C2CC(=O)Nc3cc4c(cc32)OCO4)c1OC (stereo not drawn), the growth was 97.3%. In the case of COc1ccccc1CNCCCCCCCCCCCCN1C(=O)c2ccc3c4c(ccc(c24)C1=O)C(=O)N(CCCCCCCCCCCCNCc1ccccc1OC)C3=O, the growth is reported as 64.1%. Work on O=C1C=CC(=O)N1CCCCCCCCCCN1C(=O)C=CC1=O yielded a growth of 104%. Cc1ccc(N=c2nc3sc4c(C)ccc(C)c4n3c(N)c2C#N)cc1 gave a growth of 93.9%. In the case of COc1cc2nc(SCc3cc(OC)c(OC)c(OC)c3)n(-c3ccccc3OC)c(=O)c2cc1OC, the growth is reported as 77.5%. Cc1nc2nc(C(F)(F)F)[nH]c2nc1C gave a growth of 114%. For CC(C)(C)[Si](C)(C)OC1[C@@H](CNC(=O)NC(=O)CCl)O[C@@H](n2cnc3c(N)ncnc32)[C@H]1O[Si](C)(C)C(C)(C)C (stereo partly drawn), the growth was -76.8% (active). Compound Fc1ccccc1Nc1ccc2nnc(-c3ccncc3)n2n1 has a growth of 101%. For NC(=O)c1nc2c([nH]c1=O)CCCC2, the growth was 118%. For CCN1CCN(C(=S)SCC(=O)Nc2nc3ccc(OC)cc3s2)CC1, the growth was 98%. In the case of O=C(NCc1cccnc1)c1ccc([N+](=O)[O-])o1, the growth is reported as 107%. N#CC1=C(N)Oc2cc(N)ccc2C1c1ccc(F)cc1 (stereo not drawn) was tested, and the growth was 83.4%. O=c1[nH]c(-c2ccncc2)nc2sc3c(c12)CCCCCC3 gave a growth of 62.1%. In the case of CC1SC(c2cccc(Oc3ccccc3)c2)N(CCc2cccs2)C1=O (stereo not drawn), the growth is reported as -47.5% (active). For COc1ccc(-c2c(-c3cc4c(c(OC)c3OC)OCO4)noc2N)cc1, the growth was 48.7%. With c1ccc(-c2n(Cc3ccc4ccccc4n3)c3ccccc3[n+]2Cc2ccc3ccccc3n2)cc1 the growth was -13.1% (active). Compound O=S(=O)(Nc1ncccn1)c1ccc(Nc2ccc3nnc(-c4ccncc4)n3n2)cc1 has a growth of 92.2%. For CC(=O)c1cc(C)c(OC(=O)c2ccccc2)c(C)c1, the growth was 94.6%. With Oc1ccccc1/C=N/Nc1nc2ccccc2s1 the growth was 37.7%. Work on O=C1NC(=S)S/C1=C\c1cccc([N+](=O)[O-])c1 yielded a growth of 93.8%. For COCCOC1=C(Cl)C(=O)c2ccccc2C1=O, the growth was 34.8%. O=C1NC(=O)C(CSc2ccccc2)(c2ccccc2)N1 (stereo not drawn) gave a growth of 104%. Work on Clc1ccccc1Nc1ccc2nnc(-c3ccncc3)n2n1 yielded a growth of 108%. With COc1cc(CNCCCN2C(=O)c3ccc4c5c(ccc(c35)C2=O)C(=O)N(CCCNCc2cc(OC)c(OC)c(OC)c2)C4=O)cc(OC)c1OC the growth was -17.5% (active). O=C1C(OCCOc2ccccc2)=C(OCCOc2ccccc2)C(=O)c2ccccc21 gave a growth of 70.5%. Compound COc1ccc(OC)c(C2C(C#N)=C(N)Oc3cc(O)ccc32)c1 (stereo not drawn) has a growth of 99%. O=C1c2ccccc2C(=O)c2c(Nc3ccc(CCO)cc3)ccc(O)c21 was tested, and the growth was 56.4%. Work on CCOC(=O)c1c(Cl)c2c(n1Cc1ccc(OC)cc1)-c1oncc1CCC2 yielded a growth of 77.2%. Work on Cc1oc2c(c1C(=O)N1CC[C@@H](N)C1)C(=O)c1c(c(O)c3ccccc3c1O)C2=O yielded a growth of 35.2%. O=C1c2[nH]cc(CN[C@@H]3CCCN3)c2C(=O)c2c1c(O)c1ccccc1c2O was tested, and the growth was -96.7% (active). O=C1C(N2CCOCC2)=Cc2cccc3cccc1c23 gave a growth of 106%. COc1ccc(Cn2c(Br)c3c(c2-c2cc(OC)c(OC)c(OC)c2)CCc2sc(N)nc2-3)cc1 gave a growth of 12.6%. In the case of Nc1nc2c(s1)CCc1c-2c(Br)n(Cc2ccccc2)c1Br, the growth is reported as 80.9%. In the case of COC(=O)/C=C1/CCC2C3CCC4=CC(=O)C(Br)CC4(C)C3C(=O)CC12C (stereo not drawn), the growth is reported as 78%.
